Assay results from PubChem BioAssay (NCATS).
Values joined by “and” are separate entries in the source; they are usually repeats but may differ in a detail not shown here. Identical values can stand only once. Unmarked numbers belong to inactive results. Records with an inconclusive call do not appear. Entries that show only a call come without a potency. Active and inactive are the calls of the source. Unless noted, calls come from the whole dose curve; as a rule, active = well fitted curve in the direction sought with a large enough effect; inconclusive = small, poorly fitted or top-dose-only effect, or another doubt; inactive = no such curve, though single readings can be large; an effect the other way counts as inactive or inconclusive.

How the values were obtained:
[1] = biological target: Guanine nucleotide-binding protein G(i) subunit alpha-1 (Homo sapiens) (UniProt P63096); test: qHTS Assay for Inhibitors of RGS12 GoLoco Motif Activity (Green Fluorophore) (AID 879);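 note: negative values mean loss of peptide binding seen as reduced polarization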
How it was run: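 Fluorescence polarization assay: 50 nM Gαi1 with 10 nM FITC-labeled RGS12 GoLoco peptide in 10 mM Tris pH 7.5, 150 mM NaCl, 0.1 mM GDP, 0.05% NP40, 10 min at room temperature with compound.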

[2] = biological target: Cytochrome P450 2C9 (Homo sapiens) (UniProt P11712); test: qHTS Assay for Inhibitors and Substrates of Cytochrome P450 2C9 (AID 883); note: potency is the fitted concentration of half-maximal effect; nearly all actives have a fitted effect of over 60% in size
How it was run: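 Signal: luciferase luminescence reporting luciferin produced by CYP2C9. Conditions: 10nM enzyme, Luciferin-H 100uM at KM, 25mM KPO4, 37C, 60 min NADPH-driven reaction. Reference: 57uM sulphaphenazole as 100% inhibition.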

[3] = biological target: Cytochrome P450 2C19 (Homo sapiens) (UniProt P33261); test: qHTS Assay for Inhibitors and Substrates of Cytochrome P450 2C19 (AID 899); note: potency is the fitted concentration of half-maximal effect; nearly all actives have a fitted effect of over 60% in size
How it was run: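 Signal comes from luciferase acting on luciferin released by CYP2C19-mediated hydroxylation of Luciferin-H EGE, 10uM (KM). Assay mix: 5nM enzyme, 50mM KPO4; 60 min at 37C with NADPH regeneration. Data normalized against 57uM ketoconazole.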

[4] = qHTS Assay for Identification of Small Molecule Antagonists for Thrombopoietin (TPO) Signaling Pathway (AID 918); conditions: TPO-dependent cell signaling reporter, antagonist mode; note: potency is the fitted concentration of half-maximal effect; nearly all actives have a fitted effect of over 60% in size
How it was run: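 Murine Ba/F3 cells expressing human TPO receptor and a Glycoprotein IIb promoter-luciferase reporter, IL-3-starved overnight, treated with compound plus TPO at EC50 (26 pM final). After 24 h at 37 C, luminescence read to detect inhibitors.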

[5] = biological target: Pyruvate kinase (Leishmania mexicana) (UniProt Q27686); test: qHTS Validation Assay for Inhibitors of Leishmania Mexicana Pyruvate Kinase (AID 945)
How it was run: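 Eight-point qHTS titrations; enzyme 0.2 nM LmPYK (E451W mutant); substrates 0.5 mM PEP, 0.1 mM ADP; 7 mM MgCl2; 1 h room temperature; PKLight luminescence normalized to neutral control.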

[6] = biological target: Pyruvate kinase PKM (Homo sapiens) (UniProt P14618); test: qHTS Assay for Activators of Human Muscle Pyruvate Kinase (AID 954; active = well fitted curve in the direction sought with a large enough effect, not every such curve was filed as active)
How it was run: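 Enzyme was run at intermediate activity so both inhibitors and activators could be detected. ATP formed from ADP and PEP by 0.1 nM human PKM2 during a 1 h room-temperature incubation was quantified by coupled luciferase luminescence.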

[7] = biological target: Alpha-galactosidase (Coffea arabica) (UniProt Q42656); test: Counterscreen for Glucocerebrosidase Inhibitors: qHTS Assay for Coffee Bean alpha-Galactosidase at pH 4.5 (AID 957); note: series mostly up to about 77 µM
How it was run: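 Coffee bean enzyme (2 nM) with 80 uM 4-methylumbelliferyl alpha-D-galactopyranoside in 50 mM citric acid, 0.005% Tween-20, pH 4.5, 20 min at room temperature; compounds 0.7 nM–77 uM. Stopped at pH 10, fluorescence 365/440 nm; AC50 from Hill fits.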

[8] = biological target: Alpha-galactosidase A (Homo sapiens) (UniProt P06280); test: Counterscreen for Glucocerebrosidase Inhibitors: qHTS Assay for Human alpha-Galactosidase at pH 4.5 (AID 992)
How it was run: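 Read-out is 4-methylumbelliferone fluorescence (365 nm excitation, 440 nm emission) after a pH 10 NaOH/glycine stop. Reactions held 2 nM enzyme and 80 uM substrate at pH 4.5 for 20 min at room temperature.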

[9] = biological target: alpha-glucosidase (Oryza sativa, rice) (UniProt Q653V4); test: Counterscreen for Glucocerebrosidase Inhibitors: qHTS Assay for Rice alpha-Glucosidase at pH 5.0 (AID 997)
How it was run: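 Rice alpha-glucosidase (4 nM final) with 400 uM 4-methylumbelliferyl-alpha-D-glucopyranoside in citrate buffer pH 5.0, 20 min at room temperature, stopped at pH 10; fluorescence 365/440 nm, compounds 0.7 nM–77 uM, AC50 from Hill fits.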

[10] = biological target: Alpha-galactosidase (Coffea arabica) (UniProt Q42656); test: Counterscreen for Glucocerebrosidase Inhibitors: qHTS Assay for Coffee Bean alpha-Galactosidase at pH 5.9 (AID 998)
How it was run: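 Green coffee bean enzyme (2 nM) with 4-methylumbelliferyl alpha-D-galactopyranoside (80 uM) in 50 mM citric acid, 0.005% Tween-20, pH 5.9, 20 min at room temperature; compounds 0.7 nM–77 uM. Stopped at pH 10, fluorescence Ex365/Em440; Hill-fit AC50.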

[11] = biological target: DNA repair nuclease/redox regulator APEX1 (Homo sapiens) (UniProt P27695); test: qHTS Validation Assay for Inhibitors of the Human Apurinic/apyrimidinic Endonuclease 1 (APE1) (AID 1705;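 note: TAMRA fluorescence gain over two minutes as APE1 cuts a quenched THF abasic duplex; series mostly up to about 57 µM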)
How it was run: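 Substrate: 50 nM final fluorophore/quencher THF-abasic duplex. Enzyme preincubated with compounds 15 min, RT. Progress derived from fluorescence difference, third minus first kinetic read.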

[12] = Counterscreen for APE1 Inhibitors: Fluorescent Dye Displacement Validation Assay (AID 1707)
How it was run: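 ThO 250 nM + dsDNA 50 nM (THF abasic site, 5'-TAMRA), Tris-HCl pH7.5/50mM NaCl/2 mM MgCl2/0.01% Tween-20; compounds pin-transferred; ex 480/em 540 nm endpoint. Neutral = no compound; no-DNA ThO wells = negative control.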

[13] = biological target: Endonuclease 4 (Escherichia coli (strain K12)) (UniProt P0A6C1); test: Counterscreen for APE1 Inhibitors: qHTS Validation Assay for Inhibitors of Endonuclease IV (AID 1708)
How it was run: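 E. coli EndoIV at 2 nM final, preincubated 15 min at room temperature with compound, then 50 nM TAMRA/BHQ-2 THF abasic-site duplex added. Buffer: 50 mM Tris-HCl pH 7.5, 50 mM NaCl, 2 mM MgCl2, 1 mM DTT, 0.01% Tween-20. Kinetic fluorescence increase, third minus first read.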

[14] = qHTS for differential inhibitors of proliferation of Plasmodium falciparum line 7G8 (AID 1815);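 note: potency is the fitted concentration of half-maximal effect; parasite growth measured after three days of incubation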
[15] = qHTS for differential inhibitors of proliferation of Plasmodium falciparum line GB4 (AID 1816); conditions: Potency: Plasmodium falciparum GB4 proliferation inhibition;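 note: potency is the fitted concentration of half-maximal effect; parasite growth measured after 72 h incubation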
[16] = qHTS for differential inhibitors of proliferation of Plasmodium falciparum line D10 (AID 1877);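 note: parasites grown with compound for 72 h before DNA staining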
[17] = qHTS for differential inhibitors of proliferation of Plasmodium falciparum line W2 (AID 1883); conditions: Potency: Plasmodium falciparum W2 proliferation inhibition;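 note: potency is the fitted concentration of half-maximal effect; parasites grown with compound for 72 h before lysis and staining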
[18] = qHTS for differential inhibitors of proliferation of Plasmodium falciparum line HB3 (AID 1886); conditions: Potency: Plasmodium falciparum HB3 proliferation inhibition;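 note: parasites grown with compound for 72 h before SYBR Green readout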
[19] = biological target: Ferritin light chain (Equus caballus) (UniProt P02791); test: qHTS Validation Assay for Identification of Novel General Anesthetics (AID 2323); note: series mostly up to about 77 µM
How it was run: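 Normalized fluorescence response, scaled between free 1-AMA and 1-AMA/apoferritin complex, fitted to a four-parameter Hill equation for concentration-effect values. Binding mix: 10 uM horse-spleen apoferritin, 50% saturated 1-AMA in PBS; read 380/535 nm after 10 min.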

[20] = biological target: ATP-dependent DNA helicase Q1 (Homo sapiens) (UniProt P46063); test: qHTS Validation Assay for Inhibitors of RecQ-Like Dna Helicase 1 (RECQ1) (AID 2353)
How it was run: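 50 nM RECQ1T1 preincubated 15 min with compound in Tris pH 8.0 buffer with MgCl2, DTT, Tween-20 and 2.5 ug/ml poly(dI-dC); started with 200 nM TAMRA/BHQ-2 forked duplex and 2 mM ATP. Unwinding read as fluorescence (525/598 nm), two reads 2 h apart.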

[21] = Validation screen for inhibitors of Lassa infection (AID 463096; calls by dose curve)
[22] = Validation screen for small molecules that induce DNA re-replication in MCF 10A normal breast cells (AID 463097); note: nearly all actives have a fitted effect of over 60% in size
How it was run: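 Following 48 hr compound incubation (37 C, 5% CO2), MCF 10A cells receive Hoechst for 40 min at 37 C. Nuclei are then scanned (excitation 405 nm, emission 500-530 nm) for total fluorescence intensity.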

[23] = Quantitative high throughput screen for delayed death inhibitors of the malarial parasite plastid, 48 hour incubation (AID 488752); note: nearly all actives have a fitted effect of over 65% in size
How it was run: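 Erythrocytes infected with firefly luciferase-expressing P. falciparum (2% hematocrit, 0.1% parasitemia) cultured with compound for 48 h at 37 C, 5% CO2, in RPMI 1640/0.5% Albumax. Growth inhibition read as loss of luminescence.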

[24] = biological target: M-phase phosphoprotein 8 (Homo sapiens) (UniProt Q99549); test: qHTS Validation Assay for Inhibitors for MPP8 Chromodomain Interactions with Methylated Histone Tails (AID 488949);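 note: 50 nM MPP8 with 50 nM peptide preformed then compounds added for 30 min; AlphaScreen signal from MPP8 chromodomain bound to biotinylated H3K9me3 peptide; top concentration of the series differs between compounds; nearly all actives have a fitted effect of over 55% in size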
How it was run: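 Chemiluminescent proximity assay: histidine-tag capture via nickel acceptor beads, biotin peptide via streptavidin donor beads. Protein and peptide each at 50 nM, pH 7.4, with 30 min incubations at room temperature for complex formation, compound exposure and bead binding.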

[25] = biological target: Transient receptor potential cation channel subfamily V member 1 (Homo sapiens) (UniProt Q8NER1); test: HTS Assay for Compounds that Act as Enhancers of the Vanilloid Receptor 1 (AID 488979)
How it was run: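 TRPV1 cells loaded with Fluo-8 calcium dye; compound added and Ca2+ signal (ex 480/em 520 nm) followed 3 min, then capsaicin at EC20 added and read 2 more min to detect enhancement.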

[26] = biological target: Thyrotropin receptor (Homo sapiens) (UniProt P16473); test: qHTS Assay for Antagonists of the Thyroid Stimulating Hormone Receptor (AID 488980); note: series mostly up to about 58 µM
How it was run: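 Inhibition of TSH-stimulated cAMP accumulation was quantified by homogeneous time-resolved FRET in TSHR-transfected HEK293 cells. Agonist: TSH, 4 nM final (EC80).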

[27] = biological target: Thyrotropin-releasing hormone receptor (Homo sapiens) (UniProt P34981); test: qHTS for Small Molecule Agonists and Allosteric Enhancers of Human TRH Receptor: Validation Screen for Agonists (AID 493127;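 active = calcium activation more than 3 SD above the typical response in the agonist read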); conditions: TRH receptor agonist cell assay; at 2 µM; stronger effect = higher value
How it was run: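 TRHR cells loaded with fluo-8 calcium dye; FDSS kinetic fluorescence (Ex 480/Em 530) read at 1 s/cycle after 23 nL compound addition. Agonist-mode calcium response recorded before the 10 nM TRH (EC20) addition.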

[28] = biological target: Galactokinase (Homo sapiens) (UniProt P51570); test: qHTS Validation Assay for Inhibitors of Human Galactokinase (GALK) (AID 493189)
How it was run: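 Enzyme activity is inferred from ATP consumption: human GALK phosphorylates galactose (100 uM) using 35 uM ATP for 1 h at room temperature, and luciferase-based Kinase-Glo Plus reports unconsumed ATP.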

[29] = Validation screen for small molecules that induce DNA re-replication in SW480 colon adenocarcinoma cells (AID 504364)
How it was run: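 SW480 cells (250/well) exposed 48 h at 37 C, 5% CO2, then Hoechst-stained 40 min. Nuclear DNA content imaged by fluorescence scanning (405 nm excitation, 500-530 nm emission); re-replication scored as increased nuclei with elevated intensity.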

[30] = biological target: Voltage-gated inwardly rectifying potassium channel KCNH2 (Homo sapiens) (UniProt Q12809); test: qHTS Assay for Small Molecule Inhibitors of the Human hERG Channel Activity (AID 588834);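 note: top concentration of the series differs between compounds; lower thallium flux fluorescence means stronger hERG block; nearly all actives have a fitted effect of over 50% in size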
How it was run: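 Blockade is seen as reduced FluxOR thallium-flux fluorescence in U2OS cells expressing hERG from a BacMam construct, in Opti-MEM with 2% FCS. Concentration-response data fitted to the Hill equation for AC50.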

[31] = biological target: Tumor susceptibility gene 101 protein (Homo sapiens) (UniProt Q99816); test: qHTS Assay for Iinhibitors of HIV-1 Budding by Blocking the Interaction of PTAP/TSG101: Hit Validation (AID 651600); note: nearly all actives have a fitted effect of over 70% in size
How it was run: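 Measuring PTAP–Tsg101 interaction by FP: protein at 10 uM and fluorescent peptide at 50 nM (final), buffer 10 mM HEPES pH 7.5 with 0.15 M NaCl, 3 mM EDTA, 0.1 mM TCEP, 0.01% Tween 20; 20 min incubation, r.t.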

[32] = Vero cells viability qHTS for Zika virus inhibitors (AID 1347167)
How it was run: (§1)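 Cells seeded at 2.5 x 10^5 cells/mL in DMEM with 4% FBS and attached overnight at 37 degrees C, then exposed to compound for 24 to 48 hours. Viability read as ATP content by CellTiter Glo luminescence.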

[33] = HepG2 cells viability qHTS for Zika virus inhibitors (AID 1347168)
How it was run: as §1

[34] = Tertiary RLuc qRT-PCR qHTS assay for Zika virus inhibitors (AID 1347169); note: top concentration of the series differs between compounds; nearly all actives have a fitted effect of over 55% in size
How it was run: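 Inhibition of ZIKV-RLuc replication in Vero cells, read as Renilla luminescence 1-1.5 hrs after live-cell substrate addition, following 48-72 hrs infection at MOI 1-2 in presence of compound.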

Chain of Alpha-galactosidase (Coffea arabica) (Q42656 whole entry, looked up): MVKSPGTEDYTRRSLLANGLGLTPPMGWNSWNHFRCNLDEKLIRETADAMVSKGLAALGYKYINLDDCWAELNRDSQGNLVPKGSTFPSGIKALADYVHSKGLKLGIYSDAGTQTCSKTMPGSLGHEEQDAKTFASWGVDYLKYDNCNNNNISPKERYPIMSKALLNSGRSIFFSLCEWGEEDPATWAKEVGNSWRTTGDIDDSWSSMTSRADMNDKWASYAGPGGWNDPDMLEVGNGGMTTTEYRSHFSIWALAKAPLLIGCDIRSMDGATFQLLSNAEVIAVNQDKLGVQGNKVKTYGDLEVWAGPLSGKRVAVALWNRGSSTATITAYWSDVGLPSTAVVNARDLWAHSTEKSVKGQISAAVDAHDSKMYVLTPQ
Chain of Cytochrome P450 2C9 (Homo sapiens) (P11712 whole entry, looked up): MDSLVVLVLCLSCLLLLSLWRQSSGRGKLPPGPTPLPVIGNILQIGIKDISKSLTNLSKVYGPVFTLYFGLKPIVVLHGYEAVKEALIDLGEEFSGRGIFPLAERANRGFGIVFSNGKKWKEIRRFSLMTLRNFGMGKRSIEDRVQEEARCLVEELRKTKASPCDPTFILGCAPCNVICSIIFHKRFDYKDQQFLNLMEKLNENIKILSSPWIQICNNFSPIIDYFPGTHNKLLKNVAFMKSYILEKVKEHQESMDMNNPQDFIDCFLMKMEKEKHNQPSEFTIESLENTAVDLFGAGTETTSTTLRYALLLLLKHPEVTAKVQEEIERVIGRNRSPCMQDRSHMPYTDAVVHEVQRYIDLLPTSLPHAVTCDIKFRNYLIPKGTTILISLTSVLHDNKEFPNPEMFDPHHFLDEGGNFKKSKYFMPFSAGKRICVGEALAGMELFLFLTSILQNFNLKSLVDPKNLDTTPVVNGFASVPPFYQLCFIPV
Chain of Cytochrome P450 2C19 (Homo sapiens) (P33261 whole entry, looked up): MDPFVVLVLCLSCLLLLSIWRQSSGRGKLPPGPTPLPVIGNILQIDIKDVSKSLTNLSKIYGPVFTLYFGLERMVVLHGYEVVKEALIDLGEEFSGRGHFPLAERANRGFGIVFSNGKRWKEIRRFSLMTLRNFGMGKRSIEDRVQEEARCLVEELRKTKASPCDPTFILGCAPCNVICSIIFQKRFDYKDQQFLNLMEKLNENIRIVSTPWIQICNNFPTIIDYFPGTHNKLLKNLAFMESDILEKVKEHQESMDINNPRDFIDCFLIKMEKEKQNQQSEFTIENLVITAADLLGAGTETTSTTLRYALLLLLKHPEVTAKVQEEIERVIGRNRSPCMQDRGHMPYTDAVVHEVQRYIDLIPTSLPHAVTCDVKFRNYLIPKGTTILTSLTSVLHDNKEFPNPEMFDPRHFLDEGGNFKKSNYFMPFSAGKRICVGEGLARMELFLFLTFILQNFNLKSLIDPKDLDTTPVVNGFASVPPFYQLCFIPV
Chain of Guanine nucleotide-binding protein G(i) subunit alpha-1 (Homo sapiens) (P63096 whole entry, looked up): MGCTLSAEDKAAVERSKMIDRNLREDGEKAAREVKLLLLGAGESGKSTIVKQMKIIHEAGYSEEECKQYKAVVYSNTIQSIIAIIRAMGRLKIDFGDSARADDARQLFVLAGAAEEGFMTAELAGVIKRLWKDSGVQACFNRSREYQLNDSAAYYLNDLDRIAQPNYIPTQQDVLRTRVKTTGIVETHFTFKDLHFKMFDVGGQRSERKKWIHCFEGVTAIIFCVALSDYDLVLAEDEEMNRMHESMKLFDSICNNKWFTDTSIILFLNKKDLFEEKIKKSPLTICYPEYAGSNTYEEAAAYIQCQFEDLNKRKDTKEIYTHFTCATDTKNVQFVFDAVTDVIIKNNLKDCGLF
Chain of Transient receptor potential cation channel subfamily V member 1 (Homo sapiens) (Q8NER1 whole entry, looked up): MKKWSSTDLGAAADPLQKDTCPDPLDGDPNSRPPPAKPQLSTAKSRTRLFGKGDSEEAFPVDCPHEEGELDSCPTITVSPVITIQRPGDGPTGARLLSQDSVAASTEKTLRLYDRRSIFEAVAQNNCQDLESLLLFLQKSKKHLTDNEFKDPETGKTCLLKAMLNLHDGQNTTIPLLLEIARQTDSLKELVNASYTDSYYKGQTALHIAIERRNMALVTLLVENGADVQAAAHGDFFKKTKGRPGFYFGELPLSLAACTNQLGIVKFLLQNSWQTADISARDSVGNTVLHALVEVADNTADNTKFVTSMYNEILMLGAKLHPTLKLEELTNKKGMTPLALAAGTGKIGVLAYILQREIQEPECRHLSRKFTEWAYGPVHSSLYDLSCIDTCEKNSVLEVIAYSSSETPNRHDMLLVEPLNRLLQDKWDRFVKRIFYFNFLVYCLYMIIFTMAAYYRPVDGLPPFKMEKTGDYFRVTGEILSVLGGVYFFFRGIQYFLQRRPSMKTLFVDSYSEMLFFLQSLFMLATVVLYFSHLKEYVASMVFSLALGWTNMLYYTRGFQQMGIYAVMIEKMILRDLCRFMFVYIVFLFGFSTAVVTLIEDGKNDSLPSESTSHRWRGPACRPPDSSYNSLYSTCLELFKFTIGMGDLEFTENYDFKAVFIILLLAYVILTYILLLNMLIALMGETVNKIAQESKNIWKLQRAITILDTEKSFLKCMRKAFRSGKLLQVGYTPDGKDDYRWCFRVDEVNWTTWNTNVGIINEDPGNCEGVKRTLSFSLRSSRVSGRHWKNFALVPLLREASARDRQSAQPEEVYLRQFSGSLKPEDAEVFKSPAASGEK
Chain of Pyruvate kinase PKM (Homo sapiens) (P14618 whole entry, looked up): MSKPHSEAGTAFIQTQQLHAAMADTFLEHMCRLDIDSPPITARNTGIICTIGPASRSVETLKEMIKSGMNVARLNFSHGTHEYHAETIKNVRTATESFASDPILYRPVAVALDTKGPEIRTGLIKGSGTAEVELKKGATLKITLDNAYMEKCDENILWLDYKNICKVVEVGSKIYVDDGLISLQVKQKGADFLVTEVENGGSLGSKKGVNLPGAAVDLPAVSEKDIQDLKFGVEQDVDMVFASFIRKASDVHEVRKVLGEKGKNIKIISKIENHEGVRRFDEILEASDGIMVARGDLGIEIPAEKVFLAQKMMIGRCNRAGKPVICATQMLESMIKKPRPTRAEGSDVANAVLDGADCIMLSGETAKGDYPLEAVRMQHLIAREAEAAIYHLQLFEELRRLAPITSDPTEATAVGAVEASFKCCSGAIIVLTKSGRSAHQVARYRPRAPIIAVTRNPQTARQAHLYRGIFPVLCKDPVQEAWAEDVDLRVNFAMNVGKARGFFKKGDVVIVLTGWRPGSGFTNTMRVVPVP
Chain of DNA repair nuclease/redox regulator APEX1 (Homo sapiens) (P27695 whole entry, looked up): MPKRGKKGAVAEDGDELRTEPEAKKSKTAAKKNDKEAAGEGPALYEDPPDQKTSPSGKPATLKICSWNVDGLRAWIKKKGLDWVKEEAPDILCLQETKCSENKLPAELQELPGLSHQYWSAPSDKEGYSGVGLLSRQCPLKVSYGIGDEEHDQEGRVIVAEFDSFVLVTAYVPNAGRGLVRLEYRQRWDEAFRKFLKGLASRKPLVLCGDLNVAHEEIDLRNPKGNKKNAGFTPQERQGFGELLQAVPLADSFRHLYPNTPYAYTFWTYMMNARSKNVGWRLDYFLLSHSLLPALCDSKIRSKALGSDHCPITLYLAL
Chain of Tumor susceptibility gene 101 protein (Homo sapiens) (Q99816 whole entry, looked up): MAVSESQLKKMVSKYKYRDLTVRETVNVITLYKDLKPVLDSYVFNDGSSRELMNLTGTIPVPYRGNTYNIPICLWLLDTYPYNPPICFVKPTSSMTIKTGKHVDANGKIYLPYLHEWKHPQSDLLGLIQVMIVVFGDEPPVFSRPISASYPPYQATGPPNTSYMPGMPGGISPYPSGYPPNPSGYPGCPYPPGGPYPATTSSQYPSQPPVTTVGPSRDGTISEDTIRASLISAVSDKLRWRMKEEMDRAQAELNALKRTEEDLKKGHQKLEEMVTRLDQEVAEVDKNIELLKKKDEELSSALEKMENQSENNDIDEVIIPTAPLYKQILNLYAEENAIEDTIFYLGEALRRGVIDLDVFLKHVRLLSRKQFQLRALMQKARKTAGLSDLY
Chain of Voltage-gated inwardly rectifying potassium channel KCNH2 (Homo sapiens) (Q12809 whole entry, looked up): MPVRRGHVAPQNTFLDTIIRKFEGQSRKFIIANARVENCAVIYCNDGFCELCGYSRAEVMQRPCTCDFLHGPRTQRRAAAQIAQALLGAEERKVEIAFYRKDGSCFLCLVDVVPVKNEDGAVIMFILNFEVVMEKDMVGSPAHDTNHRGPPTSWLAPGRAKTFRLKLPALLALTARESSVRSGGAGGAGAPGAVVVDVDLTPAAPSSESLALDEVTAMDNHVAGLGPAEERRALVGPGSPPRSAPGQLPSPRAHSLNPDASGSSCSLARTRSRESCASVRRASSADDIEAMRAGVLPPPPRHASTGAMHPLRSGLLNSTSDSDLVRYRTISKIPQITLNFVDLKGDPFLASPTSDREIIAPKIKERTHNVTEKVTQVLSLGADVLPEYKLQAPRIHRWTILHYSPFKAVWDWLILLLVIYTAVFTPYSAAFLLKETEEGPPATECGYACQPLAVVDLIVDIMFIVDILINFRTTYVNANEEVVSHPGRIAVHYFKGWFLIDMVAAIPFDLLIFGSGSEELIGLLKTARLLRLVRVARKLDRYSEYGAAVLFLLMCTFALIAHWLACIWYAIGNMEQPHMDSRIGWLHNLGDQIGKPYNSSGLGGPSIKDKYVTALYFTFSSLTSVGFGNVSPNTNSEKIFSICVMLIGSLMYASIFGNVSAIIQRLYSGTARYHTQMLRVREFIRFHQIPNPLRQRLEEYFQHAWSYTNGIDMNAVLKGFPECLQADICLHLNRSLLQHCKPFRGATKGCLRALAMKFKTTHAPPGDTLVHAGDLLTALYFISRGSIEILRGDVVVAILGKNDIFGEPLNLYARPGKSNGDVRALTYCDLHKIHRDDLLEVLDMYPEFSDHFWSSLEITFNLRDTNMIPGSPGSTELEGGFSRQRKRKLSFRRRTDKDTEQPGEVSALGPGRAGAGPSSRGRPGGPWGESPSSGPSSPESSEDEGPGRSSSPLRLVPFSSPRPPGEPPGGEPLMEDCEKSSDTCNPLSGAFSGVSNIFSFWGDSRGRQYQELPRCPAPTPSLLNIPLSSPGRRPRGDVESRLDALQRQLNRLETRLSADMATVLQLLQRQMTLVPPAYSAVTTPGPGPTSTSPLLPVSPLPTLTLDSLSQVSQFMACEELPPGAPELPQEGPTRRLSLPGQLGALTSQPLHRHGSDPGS

SMILES: CC(C)[C@@]1(NC(=O)[C@@H]2C[C@H]3c4cccc5[nH]cc(c45)C[C@@H]3N(C)C2)O[C@@]2(O)[C@H]3CCCN3C(=O)[C@H](Cc3ccccc3)N2C1=O
- outcome [1]: inactive
- Potency [2]: 2.51 µM (active) and 6.31 µM (active)
- Potency [3]: 3.98 µM (active) and 5.01 µM (active)
- Potency [4]: 10 µM (active)
- outcome [5]: inactive
- outcome [6]: inactive
- outcome [7]: inactive
- outcome [8]: inactive
- outcome [9]: inactive
- outcome [10]: inactive

SMILES: C=CCN1CCC2(C)c3cc(O)ccc3CC1C2C (centres undefined)
- Potency [11]: inactive
- Potency [12]: inactive
- outcome [13]: inactive
- Potency [14]: 7.08 µM (active)
- Potency [15]: 12.6 µM (active)
- Potency [16]: inactive
- Potency [17]: 5.62 µM (active)
- Potency [18]: inactive
- outcome [19]: inactive
- Potency [20]: inactive
- Potency [21]: inactive
- Potency [22]: inactive
- Potency [23]: inactive
- Potency [24]: inactive
- outcome [25]: inactive
- outcome [26]: inactive
- activation [27]: 1.19%
- outcome [28]: inactive
- Potency [29]: inactive
- Potency [30]: inactive
- outcome [31]: inactive
- Potency [32]: inactive
- Potency [33]: inactive
- Potency [34]: inactive
